The source of these data is PubChem BioAssay (NCI).

The structures appear in SMILES notation. The panel holds about 83,000 compounds, 20% with a hit somewhere; the sample as a whole holds those more often.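 The test compound was applied at a single concentration to cells in 96-well plates for 48 hours, and percent growth was recorded.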 Activity calls are given as the source filed them. Rule for the calls: active = growth percent below 10; inactive = the rest.

This assay relates to MDA-MB-468 breast. Kind of assay: NCI-60 one-dose screen, 48 h (100 = growth as untreated, 0 = no growth, -100 = all killed). Particulars: 10 µM unless noted.
`CCCCCCCCCCCCOB(OCCCCCCCCCCCC)OCCCCCCCCCCCC`: the growth was 99.2% (inactive).

Regarding `Cn1nc(CC#N)c2c(=N)n(N)cnc21`, the growth is 106% (inactive).

As for `S=c1nc(CS)[nH]c2ccccc12`, the growth was 103% (inactive).

As for `CCCCN1CCN(c2ccc3nc(-c4ccc5nc(-c6ccc(OC)c(OC)c6)[nH]c5c4)[nH]c3c2)CC1`, the growth is -74.9% (active).

On to `CCCCCCCn1cc2c(NCCc3ccccc3)ncnc2n1`, for which the growth was 105% (inactive).

In the case of `CN(C)c1ccc(/C=C\C2=[N+](C)c3ccccc3C2(C)C)cc1`, the growth is 11% (inactive).

As for `COc1ccc(-c2cn[nH]c2-c2ccc(OC)c(O)c2)cc1`, the growth is 47.1% (inactive).

Consider `O=C(Nc1ccc(-n2cc(-c3ccncc3)c(-c3ccc(O)c(Cl)c3)n2)cc1)Nc1cc(C(F)(F)F)cc(C(F)(F)F)c1`, for which the growth is 37.1% (inactive).

As to `C=CC(=O)Nc1cccc(Oc2nccc(Nc3nnc(-c4ccc(Br)cc4)s3)n2)c1`, the growth was 114% (inactive).

In the case of `COc1ccc(C(O)c2cc3c(N)c(C(=O)Nc4ccc(Cl)cc4)sc3nc2C)cc1` (stereo not given), the growth was 3.39% (active).

Consider `O=c1c2c(=NCCCN3CCCC3)cc3c(=O)n(CCCN4CCCC4)c(=O)c4c(NCCCN5CCCC5)cc(c(O)n1CCCN1CCCC1)c2c4-3`, for which the growth is -62.2% (active).

Turning to `O=[N+]([O-])c1ccc(/C=N\Nc2ccccc2)cc1`, the growth is 94.7% (inactive).

For `COc1ccc(C2CC(c3cccc(OCCCCOc4cccc(C5=NOC(c6ccc(OC)cc6)C5)c4)c3)=NO2)cc1` (stereo not given), the growth is 112% (inactive).

Regarding `COc1cc(C(=O)/C=C/c2cccnc2Nc2ccc(Cl)cc2)cc(OC)c1OC`, the growth was -80.1% (active).

Consider `O=[N+]([O-])c1ccc(N/N=C/C2CCCCCC2)c([N+](=O)[O-])c1`, for which the growth was 86.4% (inactive).

`O=C(CSc1nc2sc3c(c2c(=O)n1-c1ccccc1)CCCCC3)N/N=C/c1cccc([N+](=O)[O-])c1`: the growth is 19.2% (inactive).

`COc1cc(Cn2cc(F)c(=O)[nH]c2=O)cc(OC)c1`: the growth is 106% [50 µM] (inactive).

As for `O=C1COCCN1c1ccc(Nc2nc(Cl)nc(N3CCOCC3)n2)cc1`, the growth is 87.2% (inactive).

Take `COC(=O)Nc1ccc(-c2nc(-c3cccc(O)c3)c(-c3ccnc(Br)c3)[nH]2)cc1`: the growth was 25.6% (inactive).

Regarding `C=C(C)[C@@H]1CC[C@]2(COC(=O)c3ccccc3C(=O)O)CC[C@]3(C)[C@H](CC[C@@H]4[C@@]5(C)CC[C@H](OC(=O)c6ccccc6C(=O)O)C(C)(C)[C@@H]5CC[C@]43C)[C@@H]12`, the growth is -22.5% [100 µM] (active).

`CCOC(=O)/C=C(/C)Sc1cc(O)c2ccccc2c1O`: the growth was 29.9% (inactive).

`O=C(Nc1cccnc1Nc1ccc(Cl)cc1)c1cn(Cc2ccc(F)cc2)nn1`: the growth was 99.5% (inactive).

Consider `O=C(CO[N+](=O)[O-])Nc1ccc(C(=O)/C=C/c2ccc3c(c2)OCO3)cc1`, for which the growth is 91.9% (inactive).

As to `COc1nc2c(cc1S(=O)(=O)c1ccccc1)CCc1c-2cnn1-c1ccc(Cl)cc1`, the growth was 87.6% (inactive).

Consider `CCOC(=O)c1sc2ncc(-c3ccc(OC)cc3)n2c1C`, for which the growth is 103% (inactive).

Turning to `COc1cc2c(cc1-c1c(C)noc1C)ncc1nc(C3CCOCC3)n([C@@H](C)COC(F)F)c12`, the growth is 47.5% (inactive).

Turning to `CCOc1ccc(-c2cnnn2-c2nonc2-n2cccc2)cc1`, the growth was 10.6% (inactive).

In the case of `COCCC[C@H]1O[C@@](O)([C@H](C)[C@@H]2CC(OC)C(O)/C=C(C)/C=C(C)/C=C(\C)C(OC3O[C@@H](C)[C@H](O)C(O)[C@@H]3O)C(C)/C=C(C)/C=C(OC)/C=C(\C)C(=O)O2)C(OC)C(O)[C@]1(C)O[C@H]1C[C@@H](O)[C@H](O[C@H]2C[C@](C)(O)[C@H](O)C(C)O2)C(C)O1` (stereo not given in full), the growth is 9.61% (active).

Consider `CC1COc2c(N3CCN(C)CC3)c(F)cc3c(=O)c(C(=O)N/N=C/c4cc[nH]c4)cn1c23` (stereo not given), for which the growth is -9.35% (active).

For the molecule `CC[C@]12C=CCN3CC[C@@]4(c5cc(NC(=O)CCC(=O)O[C@H]6CC[C@H]7[C@@H]8CCC9=CC(=O)CC[C@@H]9[C@H]8CC[C@]67C)c(OC)cc5N(C)[C@H]4[C@@](O)(C(=O)OC)[C@@H]1OC(C)=O)[C@@H]32`, the growth is 51.9% (inactive).

Turning to `O=C(Nc1nonc1-c1ccccc1)c1ccc(C(F)(F)F)cc1`, the growth was 101% (inactive).

Regarding `CC(=O)COc1ccc(Cl)cc1Cl`, the growth is 92.4% (inactive).

For the molecule `O=c1nc(Nc2cccc(Cl)c2)oc2cc(Cl)oc(=O)c12`, the growth was 75.1% (inactive).

`CCO/C=N/C1=C(C#N)C(c2ccc(OC)cc2)c2c(c3ccccc3n(C)c2=O)O1` (stereo not given): the growth was 105% (inactive).

For the molecule `Oc1ccc(C(c2ccc(O)cc2)c2ccc(Cl)cn2)cc1`, the growth was -30.9% (active).

With `N#Cc1c(-c2cccc(Cl)c2)cc(-c2cccc(F)c2)[nH]c1=O`, the growth is 87.1% (inactive).

Consider `N=C(N)c1ccc(-c2ccc(-c3ccc(-c4cccs4)s3)s2)cc1`, for which the growth was 96.5% (inactive).

Turning to `O=C(/C=C(/C=C/c1cccc2[nH]ccc12)OB(F)F)/C=C/c1cccc2[nH]ccc12`, the growth is -57% (active).

`COc1cc(/C=C(/c2ccccc2)[N+](=O)[O-])c(OC)c2c1OCO2`: the growth was -81.4% (active).

For `CCN1C(=O)N(CC)C2C1NN=c1s/c(=C3\C(=O)N(C)c4ccccc43)c(=O)n12` (stereo not given), the growth is 13.4% (inactive).
